Reference: PubChem BioAssay (Tox21)
Records with an inconclusive call do not appear. The source made the active and inactive calls. Unless noted, calls follow the shape of the full dose curve.

Assays:
[1] = Nuclear factor erythroid 2-related factor 2/antioxidant responsive element (Nrf2/ARE) small molecule agonists: qHTS cell viability counter screen in human keratinocytes (AID 1919968; active = well fitted curve in the direction sought with a large enough effect in the repeat runs; an effect the other way counts as inactive or inconclusive; also: nearly all actives have a fitted effect of over 55% in size)
Summary of the method: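 HaCaT ARE reporter line, 1,500 cells/well; 5 h settle, 37 C/5% CO2; cpd in DMSO pinned; 23 h exposure; CellTiter-Fluor, 1 h; fluorescence.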

[2] = target: Gonadotropin-releasing hormone receptor (Homo sapiens) (UniProt P30968); experiment: Human gonadotropin-releasing hormone receptor (GnRHR) small molecule agonists, calcium flux assay in GnRHR-HEK293 cells (AID 1920063); also: nearly all actives have a fitted effect of over 35% in size
Chain of Gonadotropin-releasing hormone receptor (Homo sapiens) (P30968 whole entry, looked up): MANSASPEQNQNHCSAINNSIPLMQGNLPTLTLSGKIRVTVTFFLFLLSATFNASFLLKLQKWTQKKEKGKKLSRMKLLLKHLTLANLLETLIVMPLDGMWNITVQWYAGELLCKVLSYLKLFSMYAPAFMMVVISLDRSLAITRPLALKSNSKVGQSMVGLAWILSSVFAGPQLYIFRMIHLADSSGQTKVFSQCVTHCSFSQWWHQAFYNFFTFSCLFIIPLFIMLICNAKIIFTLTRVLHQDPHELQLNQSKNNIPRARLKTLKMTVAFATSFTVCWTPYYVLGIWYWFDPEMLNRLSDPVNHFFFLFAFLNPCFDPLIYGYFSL
Summary of the method: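 GnRHR-HEK293, 1500 cells/well, 18 h 37 C/5% CO2; Ca dye 1 h 37 C; cpd pinned (DMSO), agonist mode; kinetic FL 480/540, 3 min, 1 s reads; 15 conc, n=3.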

[3] = target: KiSS-1 receptor (Homo sapiens) (UniProt Q969F8); experiment: Human kisspeptin (KISS1R) small molecule agonists, calcium flux assay in KISS1R-HEK293 cells (AID 1920064; active = well fitted curve in the direction sought with a large enough effect in the repeat runs; an effect the other way counts as inactive or inconclusive)
Chain of KiSS-1 receptor (Homo sapiens) (Q969F8 whole entry, looked up): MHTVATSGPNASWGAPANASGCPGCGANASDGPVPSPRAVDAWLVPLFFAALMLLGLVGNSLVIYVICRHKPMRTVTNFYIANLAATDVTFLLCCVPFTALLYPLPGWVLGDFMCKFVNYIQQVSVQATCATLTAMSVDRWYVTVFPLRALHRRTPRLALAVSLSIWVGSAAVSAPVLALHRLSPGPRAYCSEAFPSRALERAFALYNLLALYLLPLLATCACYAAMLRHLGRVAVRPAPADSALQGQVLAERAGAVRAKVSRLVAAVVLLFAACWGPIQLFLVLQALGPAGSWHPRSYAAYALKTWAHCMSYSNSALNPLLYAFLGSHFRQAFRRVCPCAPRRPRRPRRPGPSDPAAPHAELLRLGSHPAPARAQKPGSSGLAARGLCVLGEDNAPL
Summary of the method: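 Stable human KISS1R HEK293 line; 18 h plating, 37 C/5% CO2; calcium dye 1 h 37 C; compound pin transfer; kinetic fluorescence Ex/Em 480/540, 3 min.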

[4] = G protein-coupled receptor (GPCR) small molecule agonists, calcium flux assay: HEK293 wild type cell line counter screen (AID 1920065)
Summary of the method: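 Kinetic fluorescence at Ex/Em 480/540, recorded every second over 3 min, served as the read-out after compound addition. Each compound was tested at 15 concentrations in triplicate on cells pre-loaded with calcium dye for 1 h.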

[5] = p53 small molecule agonists, cell-based qHTS assay with human liver microsomes (AID 1963577);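 also: p53 response element beta-lactamase reporter cells with liver microsomes plus NADPH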
Summary of the method: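 Metabolically competent format: test substances, human liver microsomes and NADPH (both 0.5 mg/mL final) incubated with p53RE-bla cells 16 h at 37 C. Beta-lactamase reporter signal then quantified by fluorescence.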

[6] = p53 small molecule agonists, cell-based qHTS assay with rat liver microsomes (AID 1963578)
Summary of the method: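 Each plate received p53RE-bla cells, then compound, then rat liver microsomes and NADPH (both 0.5 mg/mL final). Plates were held 16 h at 37 C, and beta-lactamase activity was detected with LiveBLAzer over 2 h.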

[7] = p53 small molecule agonists, cell-based qHTS assay with human liver microsomes: qHTS cell viability counter screen (AID 1963579); also: nearly all actives have a fitted effect of over 45% in size
Summary of the method: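 Tox21 library compounds, delivered from DMSO stocks, were tested on p53RE-bla cells together with 0.5 mg/mL human liver microsomes and 0.5 mg/mL NADPH (final) over 16 h at 37 C; CellTiter-Glo luminescence served as the cytotoxicity measure.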

[8] = p53 small molecule agonists, cell-based qHTS assay: qHTS cell viability counter screen (AID 1963581); also: nearly all actives have a fitted effect of over 45% in size
Summary of the method: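 HCT-116 p53RE-bla cells, 4,000/well, plated 5 h before compound pin transfer; 16 h at 37 C; bla substrate 2 h RT; then CellTiter-Glo, 30 min RT, luminescence.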

[9] = p53 small molecule agonists, cell-based qHTS assay (AID 1963582; active = well fitted activation curve with a large enough effect in the signal ratio in the repeat runs, not every such curve was filed as active; the % refers to the signal ratio)
Summary of the method: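 Reporter line: p53RE-bla. Pre-incubation 5 h, 37 C, 5% CO2; compound (DMSO, pin tool) 16 h, 37 C; B/G FRET substrate 2 h RT; fluorescence intensity read.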

[10] = target: 5-hydroxytryptamine receptor 2A (Homo sapiens) (UniProt P28223); experiment: 5-hydroxytryptamine receptor 2A (HTR2A) small molecule agonists, cell-based qHTS assay (AID 1963587); also: nearly all actives have a fitted effect of over 30% in size
Chain of 5-hydroxytryptamine receptor 2A (Homo sapiens) (P28223 whole entry, looked up): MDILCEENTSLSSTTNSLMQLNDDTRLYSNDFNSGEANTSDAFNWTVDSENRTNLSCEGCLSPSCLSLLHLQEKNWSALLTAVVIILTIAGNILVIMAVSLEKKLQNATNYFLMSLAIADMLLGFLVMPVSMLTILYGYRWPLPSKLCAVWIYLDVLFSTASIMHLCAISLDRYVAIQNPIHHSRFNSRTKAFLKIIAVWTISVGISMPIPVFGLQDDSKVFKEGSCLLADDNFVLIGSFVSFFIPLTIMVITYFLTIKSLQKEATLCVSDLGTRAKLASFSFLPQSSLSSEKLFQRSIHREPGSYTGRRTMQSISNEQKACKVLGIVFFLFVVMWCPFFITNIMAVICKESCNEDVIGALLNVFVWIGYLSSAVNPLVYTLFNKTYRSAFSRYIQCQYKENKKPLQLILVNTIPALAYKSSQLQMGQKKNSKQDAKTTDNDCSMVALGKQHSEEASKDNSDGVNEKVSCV
Summary of the method: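 Kinetic calcium-flux fluorescence (2 min, 1 sec intervals) after compound addition in agonist mode. HTR2A-CHO cells were cultured 18 h, then dye-loaded 1 h at 37 C.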

[11] = target: Muscarinic acetylcholine receptor M1 (Homo sapiens) (UniProt P11229); experiment: Cholinergic receptor muscarinic 1 (CHRM1) small molecule antagonists, cell-based qHTS assay (AID 1963588); also: nearly all actives have a fitted effect of over 40% in size; also: potency is read from the fitted curve at half-maximal effect
Chain of Muscarinic acetylcholine receptor M1 (Homo sapiens) (P11229 whole entry, looked up): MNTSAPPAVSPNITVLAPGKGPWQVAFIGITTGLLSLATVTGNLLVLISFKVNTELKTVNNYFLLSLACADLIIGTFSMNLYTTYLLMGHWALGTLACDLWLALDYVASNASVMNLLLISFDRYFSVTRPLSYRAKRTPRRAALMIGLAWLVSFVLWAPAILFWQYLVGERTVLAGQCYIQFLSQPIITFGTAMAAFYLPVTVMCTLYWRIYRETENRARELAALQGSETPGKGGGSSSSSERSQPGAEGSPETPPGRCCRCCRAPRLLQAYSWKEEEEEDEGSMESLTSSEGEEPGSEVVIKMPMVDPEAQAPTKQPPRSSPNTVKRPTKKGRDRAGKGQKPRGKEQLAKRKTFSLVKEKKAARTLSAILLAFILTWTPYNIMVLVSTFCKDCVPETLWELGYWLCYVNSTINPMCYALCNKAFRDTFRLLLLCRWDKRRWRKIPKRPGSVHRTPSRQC
Summary of the method: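 CHRM1-CHO calcium-flux assay, antagonist mode. Cells were seeded 18 h, dye-loaded 1 h at 37 C and given compound for 5 min at RT, then acetylcholine was added at 50nM. FDSS fluorescence was read 3 min; 15 concentrations, three runs.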

[12] = target: Muscarinic acetylcholine receptor M1 (Homo sapiens) (UniProt P11229); experiment: Cholinergic receptor muscarinic 1 (CHRM1) small molecule agonists, cell-based qHTS assay (AID 1963589); also: nearly all actives have a fitted effect of over 35% in size
Summary of the method: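 Human M1 in stable CHO line; 18 h plating, 1 h dye load 37 C; cpd added (agonist mode); Ca2+ fluorescence kinetic read, 1 s intervals; 15 conc, 3 runs.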

[13] = cAMP Responsive Elements (CRE) small molecule agonists, cell-based qHTS assay (AID 1963590)
Summary of the method: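 HEK 293T CRE-bla, 2,000 cells/well, 18 h preincubation 37 C/5% CO2; cpds (DMSO) pinned, 3 h; LiveBLAzer B/G FRET substrate, 2 h RT.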

[14] = cAMP Responsive Elements (CRE) small molecule antagonists, cell-based qHTS assay (AID 1963591; active = well fitted inhibition curve with a large enough effect in the signal ratio in the repeat runs, not every such curve was filed as active; the % refers to the signal ratio)
Summary of the method: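 Beta-lactamase reporter read by FRET substrate (LiveBLAzer B/G) after 2 h at room temperature. CRE-bla HEK293T cells had received compound plus 0.25 uM (final) NKH477 for 3 h at 37 °C.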

[15] = target: Beta-2 adrenergic receptor (Homo sapiens) (UniProt P07550); experiment: Adrenergic beta2 receptor (ADRB2) small molecule agonists, cell-based qHTS assay (AID 1963593);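 also: CHO cells stably overexpressing human ADRB2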
Chain of Beta-2 adrenergic receptor (Homo sapiens) (P07550 whole entry, looked up): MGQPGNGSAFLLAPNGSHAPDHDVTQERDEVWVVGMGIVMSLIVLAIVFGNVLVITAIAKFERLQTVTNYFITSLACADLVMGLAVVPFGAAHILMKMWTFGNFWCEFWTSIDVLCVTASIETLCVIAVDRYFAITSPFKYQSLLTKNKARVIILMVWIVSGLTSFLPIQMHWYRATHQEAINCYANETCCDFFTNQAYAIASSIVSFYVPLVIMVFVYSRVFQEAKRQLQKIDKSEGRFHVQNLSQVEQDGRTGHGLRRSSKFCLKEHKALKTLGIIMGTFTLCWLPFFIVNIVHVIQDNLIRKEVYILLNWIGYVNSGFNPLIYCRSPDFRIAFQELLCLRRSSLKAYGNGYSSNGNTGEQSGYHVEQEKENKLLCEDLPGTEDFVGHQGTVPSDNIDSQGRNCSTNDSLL
Summary of the method: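 CHO cells stably over-expressing ADRB2 were plated overnight at 37C, then dosed with compounds plus a stimulation mix containing 100uM IBMX and 25uM Ro-20-1724 for 0.5hr at room temperature. cAMP was measured by HTRF competition, 1hr.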

[16] = target: D(2) dopamine receptor (Homo sapiens) (UniProt P14416); experiment: Dopamine D2 receptor (DRD2) small molecule agonists, cell-based qHTS assay (AID 1963594); also: nearly all actives have a fitted effect of over 35% in size
Chain of D(2) dopamine receptor (Homo sapiens) (P14416 whole entry, looked up): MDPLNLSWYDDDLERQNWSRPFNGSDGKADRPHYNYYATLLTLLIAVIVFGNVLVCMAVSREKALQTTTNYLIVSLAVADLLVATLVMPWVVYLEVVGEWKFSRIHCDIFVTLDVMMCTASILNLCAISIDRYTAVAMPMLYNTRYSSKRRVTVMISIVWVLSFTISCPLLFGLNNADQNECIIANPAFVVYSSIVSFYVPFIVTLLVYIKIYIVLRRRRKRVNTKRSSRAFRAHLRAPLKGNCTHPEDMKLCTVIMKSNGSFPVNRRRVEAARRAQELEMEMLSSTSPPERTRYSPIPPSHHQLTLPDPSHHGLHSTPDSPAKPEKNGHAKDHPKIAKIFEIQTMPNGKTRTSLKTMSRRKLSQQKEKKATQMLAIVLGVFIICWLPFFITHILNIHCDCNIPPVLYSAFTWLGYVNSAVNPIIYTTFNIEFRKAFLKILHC
Summary of the method: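 cAMP accumulation in DRD2-HEK293 cells measured by HTRF after 1 h detection; compounds added 10 min before NKH477 (200nM […]) forskolin-analogue stimulation, 30 min at room temperature, with Ro20-1724 present at 0.1 mM final.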

[17] = target: D(2) dopamine receptor (Homo sapiens) (UniProt P14416); experiment: Dopamine D2 receptor (DRD2) small molecule antagonists, cell-based qHTS assay (AID 1963595; active = well fitted inhibition curve with a large enough effect in the signal ratio in the repeat runs, with a control signal flat; the % refers to the signal ratio)
Summary of the method: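 Readout: HTRF cAMP, cAMP-d2 competing with cellular cAMP for anti-cAMP cryptate, read after 1 h. Cells: DRD2-HEK293. Conditions: 0.1 mM Ro20-1724, 12 nM quinpirole, 200 nM NKH477, 30 min RT.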

[18] = target: Beta-2 adrenergic receptor (Homo sapiens) (UniProt P07550); experiment: Adrenergic beta2 receptor (ADRB2) small molecule antagonists, cell-based qHTS assay (AID 1963592); also: series mostly up to about 92 µM; nearly all actives have a fitted effect of over 50% in size
Summary of the method: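 Cells (CHO, stable ADRB2 overexpression) incubated 18-20hr at 37C; compounds added from DMSO; agonist mix (1nM isoproterenol, 100uM IBMX, 25uM Ro-20-1724) added; 0.5hr RT; d2-cAMP and anti-cAMP-cryptate added; 1hr RT; 665/615 nm read.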

[19] = p53 small molecule agonists, cell-based qHTS assay with rat liver microsomes: qHTS cell viability counter screen (AID 1963580); also: nearly all actives have a fitted effect of over 45% in size
Summary of the method: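 Intracellular ATP, by CellTiter-Glo luminescence, defines viability. HCT-116 p53RE-bla cells, 4,000 per well, were compound-treated in the presence of rat liver microsomes and NADPH for 16 h at 37 C.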

[20] = target: 5-hydroxytryptamine receptor 2A (Homo sapiens) (UniProt P28223); experiment: 5-hydroxytryptamine receptor 2A (HTR2A) small molecule antagonists, cell-based qHTS assay (AID 1963586); also: nearly all actives have a fitted effect of over 45% in size
Summary of the method: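 Antagonist-mode intracellular calcium assay: DOI (4 nM) added after 5 min compound pre-incubation at room temperature to dye-loaded HTR2A-CHO cells. Fluorescence followed for 3 min, sampled every second.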
% is scaled to controls: 0 for no effect and ±100 for the full control effect.

O=C(OCc1ccccc1)C(=O)OCc1ccccc1
inactive: Potency [1] | Potency [2] | outcome [3] | outcome [4] | Potency [5] | Potency [6] | Potency [7] | Potency [8] | Potency [9] | Potency [10] | Potency [11] | Potency [12] | Potency [13] | Potency [14] | Potency [15] | Potency [16] | Potency [17]

Nc1[nH]c(=O)ncc1F
inactive: Potency [1] | Potency [2] | outcome [3] | outcome [4] | Potency [5] | Potency [6] | Potency [7] | Potency [9] | Potency [13] | Potency [14] | Potency [18] | Potency [15] | Potency [16] | Potency [17]

CC(C)(c1ccc(Oc2ccc3c(c2)C(=O)OC3=O)cc1)c1ccc(Oc2ccc3c(c2)C(=O)OC3=O)cc1
inactive: Potency [1] | Potency [2] | outcome [3] | outcome [4] | Potency [5] | Potency [6] | Potency [19] | Potency [8] | Potency [9] | Potency [20] | Potency [10] | Potency [13] | Potency [14] | Potency [18] | Potency [15] | Potency [16] | Potency [17]
active: Potency [11] 37.3 µM

Cc1cc(C(C)(C)C)c(O)c(C)c1Cn1c(=O)n(Cc2c(C)cc(C(C)(C)C)c(O)c2C)c(=O)n(Cc2c(C)cc(C(C)(C)C)c(O)c2C)c1=O
inactive: Potency [1] | Potency [2] | outcome [3] | outcome [4] | Potency [5] | Potency [6] | Potency [7] | Potency [19] | Potency [8] | Potency [20] | Potency [10] | Potency [11] | Potency [12] | Potency [13] | Potency [14] | Potency [18] | Potency [15] | Potency [16] | Potency [17]

NC(=O)CC[C@@H]1NC(=O)[C@H](Cc2ccccc2)NC(=O)[C@H](Cc2ccc(O)cc2)NC(=O)CCSSC[C@@H](C(=O)N2CCC[C@H]2C(=O)N[C@@H](CCCN=C(N)N)C(=O)NCC(N)=O)NC(=O)[C@H](CC(N)=O)NC1=O
inactive: Potency [1] | Potency [2] | outcome [3] | outcome [4] | Potency [5] | Potency [6] | Potency [19] | Potency [9] | Potency [13] | Potency [18] | Potency [15] | Potency [16] | Potency [17]

CC(C)CCOC(=O)CC(C)C
inactive: Potency [1] | Potency [2] | outcome [3] | outcome [4] | Potency [5] | Potency [6] | Potency [19] | Potency [8] | Potency [20] | Potency [10] | Potency [12] | Potency [13] | Potency [14] | Potency [15] | Potency [16] | Potency [17]

CC(C(=O)O)c1ccc(-c2ccccc2)c(F)c1 (configuration not stated)
inactive: Potency [1] | Potency [2] | outcome [3] | outcome [4] | Potency [5] | Potency [6] | Potency [7] | Potency [8] | Potency [18] | Potency [16] | Potency [17]

NCC[C@H](O)C(=O)N[C@@H]1C[C@H](N)[C@@H](O[C@H]2O[C@H](CN)[C@@H](O)[C@H](O)[C@H]2O)[C@H](O)[C@H]1O[C@H]1O[C@H](CO)[C@@H](O)[C@H](N)[C@H]1O
inactive: activity change, negative = cytotoxicity [1] -17.6% [at 0.349 µM] | activity change [2] -0.191% [at 0.217 µM, hits give high values] | activation [3] 0.177% [at 0.29 µM] | activation [4] 0.401% [at 0.217 µM] | activation [5] 0.0378% [at 0.249 µM] | activation [6] -0.443% [at 0.249 µM] | activity change, negative = cytotoxicity [7] 4.34% [at 0.249 µM] | activity change, negative = cytotoxicity [19] 1.45% [at 0.249 µM] | activity change, negative = cytotoxicity [8] -9.5% [at 0.249 µM] | activation [9] 0.378% [at 0.249 µM] | activation [13] -1.43% [at 0.349 µM] | activity change, negative = inhibition [14] -1.04% [at 0.349 µM] | activity change, negative = inhibition [18] 4.47% [at 0.349 µM] | activation [15] 21.1% [at 0.349 µM] | activation [16] -17.8% [at 0.349 µM] | activity change, negative = inhibition [17] -0.368% [at 0.348 µM]

NS(=O)(=O)c1cc(C2(O)NC(=O)c3ccccc32)ccc1Cl (configuration not stated)
inactive: Potency [1] | Potency [2] | outcome [3] | outcome [4] | Potency [5] | Potency [6] | Potency [19] | Potency [8] | Potency [9] | Potency [13] | Potency [14] | Potency [18] | Potency [15] | Potency [16] | Potency [17]

Cc1nc(-c2ccc(OCC(C)C)c(C#N)c2)sc1C(=O)O
inactive: Potency [1] | Potency [2] | outcome [3] | outcome [4] | Potency [5] | Potency [6] | Potency [7] | Potency [19] | Potency [8] | Potency [10] | Potency [11] | Potency [12] | Potency [16] | Potency [17]

CCCCS(=O)(=O)N[C@@H](Cc1ccc(OCCCCC2CCNCC2)cc1)C(=O)O
inactive: Potency [1] | Potency [2] | outcome [3] | outcome [4] | Potency [5] | Potency [6] | Potency [7] | Potency [19] | Potency [9] | Potency [20] | Potency [10] | Potency [11] | Potency [12] | Potency [13] | Potency [14] | Potency [18] | Potency [17]

C=C(C)C(=O)OCCCCCCCCCCOC(=O)C(=C)C
inactive: Potency [1] | Potency [2] | outcome [3] | outcome [4] | Potency [5] | Potency [6] | Potency [7] | Potency [8] | Potency [9] | Potency [10] | Potency [11] | Potency [12] | Potency [13] | Potency [14] | Potency [18] | Potency [17]

CNCCc1ccccn1
inactive: Potency [1] | Potency [2] | outcome [3] | outcome [4] | Potency [5] | Potency [6] | Potency [7] | Potency [19] | Potency [8] | Potency [9] | Potency [13] | Potency [14] | Potency [18] | Potency [15] | Potency [16] | Potency [17]
